Assay outcomes (PubChem BioAssay)
HTR5A ag ctr = counter-screen for OPRM1-OPRD1 agonists: human HTR5A agonism; P47898; 0.61% of 340,000 active; HTR5A agonist assay, luminescence, cell-based; activation, % at 9.3 µM; in the data active = activation mostly above about 9.5%, no sharp cut-off; inactive = mostly below about 7.6%;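 note: 0% = cells with vehicle only and 100% = reference agonist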
MOR-DOR ag = agonists of human mu-delta opioid receptor heterodimerization; 0.3% of 340,000 active; activation, % at 9.3 µM; P35372+P41143; cells, OPRM1-OPRD1 heterodimerization, luminescence; in the data active = activation above about 18%;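 note: 0% = vehicle-treated cells and 100% = reference agonist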
Target sequence (P35372 whole entry, looked up): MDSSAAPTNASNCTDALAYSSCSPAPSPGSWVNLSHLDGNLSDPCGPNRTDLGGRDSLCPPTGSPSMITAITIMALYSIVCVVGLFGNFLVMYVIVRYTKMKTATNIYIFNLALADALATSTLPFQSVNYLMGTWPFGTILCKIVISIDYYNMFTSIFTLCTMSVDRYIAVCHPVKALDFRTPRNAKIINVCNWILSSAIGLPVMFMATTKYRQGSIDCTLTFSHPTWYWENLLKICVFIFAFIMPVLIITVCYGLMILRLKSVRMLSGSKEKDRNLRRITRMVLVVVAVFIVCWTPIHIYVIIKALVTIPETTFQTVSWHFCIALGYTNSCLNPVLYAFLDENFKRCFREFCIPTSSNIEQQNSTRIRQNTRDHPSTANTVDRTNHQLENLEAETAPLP
Target sequence (P41143 whole entry, looked up): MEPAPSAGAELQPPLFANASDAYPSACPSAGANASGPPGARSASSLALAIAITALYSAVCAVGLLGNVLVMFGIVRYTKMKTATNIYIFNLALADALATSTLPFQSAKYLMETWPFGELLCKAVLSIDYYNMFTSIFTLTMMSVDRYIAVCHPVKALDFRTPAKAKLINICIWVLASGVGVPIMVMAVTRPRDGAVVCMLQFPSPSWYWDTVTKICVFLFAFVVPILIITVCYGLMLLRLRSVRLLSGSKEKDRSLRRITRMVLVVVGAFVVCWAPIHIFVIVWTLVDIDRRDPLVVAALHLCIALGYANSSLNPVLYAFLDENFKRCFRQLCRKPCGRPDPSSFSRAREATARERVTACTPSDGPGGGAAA
OPRM1-OPRD1 inv = mu-delta opioid heterodimer inverse agonism | P35372+P41143 | cell-based MOR-DOR heterodimer luminescence | inhibition, % at 9.3 µM | 0.21% of 340,000 active | AID 504357; in the data active = inhibition above about 22%, passing the limit was not always enough;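 note: 0% = cells with DMSO and 100% = wells without cells with DMSO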
HTR5A inv ctr = HTR5A inverse agonism, opioid heterodimer counter-screen. P47898. HTR5A cell line, luminescence. inhibition, % at 9.3 µM. 0.083% of 340,000 active. AID 504634; in the data active = inhibition mostly above about 23%, no sharp cut-off; inactive = mostly below about 18%;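 note: 0% = cells with DMSO and 100% = no-cell wells with DMSO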
Numbers without * were called inactive. Rows were chosen to be rich in hits. Some 1.1% of all compounds tested hit in one or more screens of this group.

SMILES	HTR5A ag ctr	MOR-DOR ag	OPRM1-OPRD1 inv	HTR5A inv ctr
CCOC(=O)c1ccc(Nc2ncnc3c2cnn3C)cc1	-4	0	2	-12
O=C(O)c1ccc(-n2cc(-c3cc4ccccc4oc3=O)[nH]c2=S)cc1	7	-1	7	-19
O=C(OCC(=O)N1CCc2ccccc21)c1c2c(nc3ccccc13)CCCC2	4	-2	12	-12
CCOc1ccc(NC(=O)Cn2nnc(C(=O)NCc3ccc4c(c3)OCO4)c2N)cc1	13*	9	-45	-28
CCN(CC)CCCN(Cc1cc2cc3c(cc2[nH]c1=O)OCO3)C(=S)NC	11*	1	-5	-40
COc1ccc(Cn2c(O)c(C=Nc3ccccc3C(=O)O)c3ccccc3c2=O)cc1	6	4	-21	-17
O=C(CNS(=O)(=O)c1ccccc1)OCc1cccc([N+](=O)[O-])c1	-1	1	-6	21
CCCC(=O)OCCNc1cc(Sc2nccn2C)c2nonc2c1[N+](=O)[O-]	-8	-7	40*	-18
CCN(CC)c1c([N+](=O)[O-])c(=O)n(C)c2ccccc12	2	1	-5	-5
CCOc1ccc(CC(=O)Nc2sc(Cc3ccccc3)cc2C(N)=O)cc1OCC	9.6*	2	-14	-49
CCOc1cc(CN2CCN(c3cccc(C(F)(F)F)c3)CC2)ccc1OC	6	3	-15	-17
CC(C)CC(C(=O)N1CCOCC1)N1Cc2ccccc2C1=O (stereo not given)	12*	-1	6	-36
Cc1c(N=C/C=C/c2ccccc2)c(=O)n(-c2ccccc2)n1C	2	1	-6	-9
C/C(=N/Nc1ccc([N+](=O)[O-])cc1)c1ccc(C)cc1C	-4	4	-20	9
O=C(Nc1nc(-c2cccc3ccccc23)cs1)c1cnccn1	10*	-1	5	-26
COCCn1c(-c2ccc(-c3ccc([N+](=O)[O-])cc3Br)o2)nc2c1c(=O)[nH]c(=O)n2CC(C)C	2	3	-15	-5
CC/C(=N\NC(=O)c1nnn(-c2nonc2N)c1CN(C)c1ccccc1)c1ccccc1	-3	4	-18	-6
Cc1cccc(NC(=O)NC2CCCCCCC2)c1C	1	2	-12	5
COC(=O)CCCC1=CC2=C(c3ccccc3)C(=O)C(C)(OC(=O)C3CCCC3)C(=O)C2=CN1C(CO)CO (stereo not given)	4	2	-11	-14
O=C1C(Cc2ccccc2)Nc2ncnc(N3CCN(c4ccccc4)CC3)c2N1Cc1ccc(Cl)cc1 (stereo not given)	-18	-12	57*	53*
COC(=O)c1c(N2C(=O)Nc3ccccc3N2O)sc(C)c1C	2	-1	6	3
CCOC(=O)c1c(C)[nH]c(C)c1S(=O)(=O)NC(CC)CN1CCOCC1 (stereo not given)	3	-2	12	-13
CCN(N=O)c1ccc(C=C2C=Cc3ccccc32)cc1	-1	4	-19	5
CCN1C(=O)N[C@@H](c2ccccc2)[C@@H](C(=O)OC)[C@H]1C	3	-2	12	2
c1ccc(-c2nc(NC3CCCC3)c3ccccc3n2)cc1	5	2	-12	10
SMILES	HTR5A ag ctr	MOR-DOR ag	OPRM1-OPRD1 inv	HTR5A inv ctr
CCN(CC)CCN(C(=O)CCS(=O)(=O)c1ccccc1)c1nc2c(C)cc(C)cc2s1	13*	5	-32	-29
Cc1nn(-c2ccc(F)cc2)c2sc(C(=O)N3CCCCCC3)cc12	-3	-1	5	-8
COc1ccccc1NS(=O)(=O)c1ccc(OC)c(OC)c1	10*	-1	7	10
CCC(=O)N1CCc2cc(S(=O)(=O)NCCC(=O)NCc3ccccc3OC)ccc21	11*	-2	9	-5
CCOC(=O)c1sc(NNC(=O)c2ccc(C)cc2)nc1C	0	0	2	-16
Cc1cc(OCC(=O)Nc2ccncc2)cc(C)c1Br	13*	4	-24	-1
CCc1ccc(N(CC(=O)NCc2ccc(F)cc2)C(=O)c2csnn2)cc1	9.4*	-2	10	-23
CCOc1ccccc1N1CCN(C(=O)c2cccs2)CC1	1	-3	13	-4
CC(=O)C1=C(O)C(=O)N(Cc2cccnc2)C1c1ccc(Cl)cc1Cl (stereo not given)	12*	0	-1	-39
CC(=O)NS(=O)(=O)c1ccc2c(c1)C(=O)c1cc(S(=O)(=O)NC(C)=O)ccc1-2	2	-1	4	-7
O=C(NCc1ccccc1Cl)C(=O)NCC1OCCN1S(=O)(=O)c1ccc(F)cc1 (stereo not given)	5	-1	7	-3
COc1ccccc1N(C(=O)CCl)c1cn(C(C)=O)c2ccccc12	39*	50*	-252	8
Cc1cc(N2CCN(C)CC2)nc2ccc(NC(=S)N3CCCCC3)cc12	-5	-3	17	13
O=C(Nc1ccncc1)Nc1cccc(C(F)(F)F)c1	10*	4	-12	-53
COc1ccc(CCN2C(=O)N[C@@H](CCC(=O)O)C2=O)cc1	0	0	3	0
CNCCCCOc1ccccc1-c1ccccc1	9.9*	0	0	11
Cc1c(C(=O)OC2CCCC2)[nH]c2c1C(=O)CC(c1ccco1)C2 (stereo not given)	10*	1	-6	-28
O=C1OC(N2CCN(C(=O)c3ccco3)CC2)c2ccccc21 (stereo not given)	9.9*	-2	13	-15
O=C(COc1ccc(Cl)cc1Cl)N/N=C/c1cccnc1	1	-1	4	-3
CCOC(=O)C1=C(O)/C(=C/c2ccc(-c3ccccc3C(=O)O)o2)SC1=Nc1ccc(C)cc1	13*	-1	5	-14
Cc1ccc(S(=O)(=O)Nc2ccc(NC(=O)Nc3cccc(C(F)(F)F)c3)cc2)cc1	21*	28*	-144	-8
CCN(CC)c1ccc(C(=O)O)cc1	0	-2	12	-21
COc1ccc(-c2ccc(SCC(=O)N3CCOCC3)nn2)cc1OC	0	-1	8	2
Cc1ccc(C)c(N2CCN(C(=O)Nc3ccc4c(c3)N(C)C(=O)CS4)CC2)c1	0	3	-20	0
CCCCNC(=S)NNC(=O)CCn1nc(C)c(Br)c1C	-10	-14	76*	49*
